PubChem BioAssay (NCATS)
Records with an inconclusive call do not appear. The source made the active and inactive calls. Unless noted, the call rests on the fitted dose curve; in most records, active means well fitted curve in either direction with a large enough effect (not every such curve was filed as active); inconclusive means small, poorly fitted or top-dose-only effect, or another doubt; inactive means flat fitted curve, though single readings scatter.

How the values were obtained:
[1] = target: Lysosomal acid glucosylceramidase (Homo sapiens) (UniProt P04062); assay: Glucocerebrosidase-p2 (AID 348; in the data active means potency below about 10 µM; further: potency means the concentration at half of the fitted maximal effect); conditions: purified GBA, blue fluorogenic substrate, 40 min
Sequence of Lysosomal acid glucosylceramidase (Homo sapiens) (P04062 whole entry, looked up): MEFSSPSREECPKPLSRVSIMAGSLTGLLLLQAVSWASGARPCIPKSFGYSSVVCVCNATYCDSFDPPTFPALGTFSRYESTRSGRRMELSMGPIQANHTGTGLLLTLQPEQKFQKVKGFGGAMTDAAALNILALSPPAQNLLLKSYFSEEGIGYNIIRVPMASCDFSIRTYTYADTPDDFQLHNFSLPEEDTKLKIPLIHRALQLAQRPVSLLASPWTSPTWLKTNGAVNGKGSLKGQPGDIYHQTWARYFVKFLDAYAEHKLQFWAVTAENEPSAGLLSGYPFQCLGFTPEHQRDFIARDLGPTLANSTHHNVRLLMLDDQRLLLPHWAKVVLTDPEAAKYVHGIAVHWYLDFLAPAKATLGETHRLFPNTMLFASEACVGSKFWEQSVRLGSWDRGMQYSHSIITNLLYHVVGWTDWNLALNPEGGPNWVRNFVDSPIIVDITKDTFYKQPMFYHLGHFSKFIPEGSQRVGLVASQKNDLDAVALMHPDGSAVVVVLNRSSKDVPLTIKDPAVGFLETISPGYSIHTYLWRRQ
In short: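 Normal human glucocerebrosidase (0.2 nM) with blue fluorogenic substrate (80 uM final) in citrate/phosphate pH 5.9 with 10mM sodium taurocholate, 0.01% tween-20; 40 min RT, NaOH/glycine stop; fluorescence Ex 365/Em 440; AC50 from a titration from 0.6 nM upwards.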

[2] = AP1 Signaling Pathway (AID 357); conditions: ME-180 AP-1-bla reporter, EGF-induced, beta-lactamase ratio, 5 h; at 7.69 µM (top of the series) unless noted;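 further: ME-180 reporter cells stimulated with EGF at its EC50 level; on the % scale 0 is the no-effect control and ±100 the full control effect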
In short: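 Modulation of EGF-driven AP-1 transcription was assessed with a beta-lactamase reporter in ME-180 cells. Compound and EC50 EGF were co-incubated 5 hours at 37 °C before 2.5-hour CCF4 loading at room temperature and dual-emission reading.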

[3] = target: Cytochrome P450 1A2 (Homo sapiens) (UniProt P05177); assay: p450-cyp1a2 (AID 410; calls by dose curve; further: potency means the concentration at half of the fitted maximal effect;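 on activity change, negative = inhibition: -100% = full effect of reference inhibitor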); conditions: recombinant CYP1A2, luciferin-ME demethylation, luminescence; series mostly up to 11.4 µM
Sequence of Cytochrome P450 1A2 (Homo sapiens) (P05177 whole entry, looked up): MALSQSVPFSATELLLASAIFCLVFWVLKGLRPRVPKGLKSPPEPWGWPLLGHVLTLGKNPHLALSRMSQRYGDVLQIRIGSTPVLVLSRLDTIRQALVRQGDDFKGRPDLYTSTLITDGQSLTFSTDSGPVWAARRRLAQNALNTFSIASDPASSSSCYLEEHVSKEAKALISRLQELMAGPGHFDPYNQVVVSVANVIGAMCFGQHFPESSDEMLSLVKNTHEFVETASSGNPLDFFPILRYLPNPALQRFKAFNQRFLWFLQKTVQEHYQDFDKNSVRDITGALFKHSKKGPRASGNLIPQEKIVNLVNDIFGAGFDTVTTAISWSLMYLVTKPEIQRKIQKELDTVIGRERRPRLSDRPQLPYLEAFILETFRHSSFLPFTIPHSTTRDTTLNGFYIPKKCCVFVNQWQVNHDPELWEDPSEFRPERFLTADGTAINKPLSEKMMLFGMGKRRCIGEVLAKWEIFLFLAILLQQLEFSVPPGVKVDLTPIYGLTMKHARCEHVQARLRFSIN
In short: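 Read-out is luminescence from luciferin produced by CYP1A2 demethylation of Luciferin-ME (100uM, at Km). Detection reagent stopped the 60 min NADPH-dependent reaction; signals were normalized to 57 uM furafylline.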

[4] = NFAT Signaling Pathway (AID 444); conditions: Jurkat NFAT-bla M1, carbachol, beta-lactamase ratio, 5 h; at 7.69 µM (top of the series) unless noted;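 further: carbachol stimulus at about its EC50 of 1 µM final; on the % scale 0 is the no-effect control and ±100 the full control effect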
In short: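 Jurkat cells with NFAT-driven β-lactamase reporter and co-expressed M1 receptor, stimulated with carbachol (final 1 uM, ~EC50), compound titration, 5 h at 37 °C. CCF4 loaded 1 h at RT; 460/530 nm ratio gave %activity and AC50.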

[5] = Stat Signaling Pathway (AID 446); conditions: ME-180 (cervical carcinoma) SIE beta-lactamase reporter, IL-6 stimulated, 5 h; at 7.69 µM (top of the series) unless noted;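 further: ME-180 cervical cancer cells given 40 pM IL-6 alongside compound; SIE-controlled beta-lactamase reporter measured as 460/530 nm FRET emission ratio; on the % scale 0 is the no-effect control and ±100 the full control effect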
In short: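 Normalization used AC90 stimulation (300 pM IL-6) and AC90 inhibition (125 nM pan-JAK inhibitor at 40 pM IL-6). The underlying signal is SIE-driven beta-lactamase in ME-180 cells after 5 h IL-6 exposure with compound.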

[6] = target: Glucocorticoid receptor (Homo sapiens) (UniProt P04150); assay: GR-GFP Redistribution (AID 450;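 active means compounds whose dose series gives a full or clear partial fitted curve of increased nuclear translocation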; further: potency means the concentration at half of the fitted maximal effect); conditions: U2OS GR-GFP nuclear translocation, laser cytometry, 2 h
Sequence of Glucocorticoid receptor (Homo sapiens) (P04150 whole entry, looked up, the tested form may be a part): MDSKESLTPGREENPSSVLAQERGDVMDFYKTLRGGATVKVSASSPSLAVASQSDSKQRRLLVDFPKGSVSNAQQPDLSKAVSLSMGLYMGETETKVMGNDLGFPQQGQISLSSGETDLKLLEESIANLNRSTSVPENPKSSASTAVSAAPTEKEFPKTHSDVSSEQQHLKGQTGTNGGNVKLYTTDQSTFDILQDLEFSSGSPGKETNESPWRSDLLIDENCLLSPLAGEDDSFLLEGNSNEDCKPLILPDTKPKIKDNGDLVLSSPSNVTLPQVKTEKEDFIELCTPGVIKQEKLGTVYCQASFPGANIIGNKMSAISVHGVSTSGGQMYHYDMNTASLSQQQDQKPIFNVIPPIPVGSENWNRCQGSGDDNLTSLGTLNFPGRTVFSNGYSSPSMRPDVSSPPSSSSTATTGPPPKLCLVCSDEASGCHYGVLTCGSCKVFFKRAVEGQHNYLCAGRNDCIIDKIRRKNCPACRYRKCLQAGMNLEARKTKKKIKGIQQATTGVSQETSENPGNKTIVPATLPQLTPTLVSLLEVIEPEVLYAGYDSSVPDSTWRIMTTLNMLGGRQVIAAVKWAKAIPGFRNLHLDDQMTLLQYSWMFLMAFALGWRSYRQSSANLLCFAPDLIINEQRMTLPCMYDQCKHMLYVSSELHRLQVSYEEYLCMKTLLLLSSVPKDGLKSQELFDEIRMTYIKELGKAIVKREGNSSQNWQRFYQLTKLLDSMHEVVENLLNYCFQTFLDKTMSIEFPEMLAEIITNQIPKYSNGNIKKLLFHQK

[7] = target: Glucocorticoid receptor (Homo sapiens) (UniProt P04150); assay: GR-EFC Redistribution (AID 451; calls by dose curve; further: potency means the concentration at half of the fitted maximal effect); conditions: CHO-K1 GR-EFC translocation, beta-gal luminescence, 2 h
In short: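 CHO-K1 cells expressing nuclear EA and GR-ED fragments of b-gal; compounds titrated up to 46 uM final, 2 h at 37 C. GR nuclear translocation read as complemented b-gal luminescence after 1 h RT detection.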

[8] = target: Mitogen-activated protein kinase 10 (Mus musculus) (UniProt Q61831); assay: JNK3 AlphaScreen Assay (AID 530); conditions: JNK3 lysate, c-Jun phosphorylation; series mostly up to 11.4 µM;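 further: kinase came from lysate of stimulated human HepG2 cells; signal reports phosphorylation of biotinylated GST-cJun 1-79 at Ser73 with 10 µM ATP; on the % scale 0 is the no-effect control and ±100 the full control effect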
In short: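 HepG2 lysate (IL-1b/TNFa pre-activated) + biotin-GST-cJun 1-79 + anti-pSer73 cJun; cpd titration, 15 min RT; ATP 10 uM start; Tris pH 7.6, MgCl2, DTT, vanadate; beads in EDTA buffer; AlphaScreen.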

[9] = target: 3',5'-cyclic-AMP phosphodiesterase 4B (Homo sapiens) (UniProt Q07343); assay: qHTS Assay for Inhibitors of PDE-IV (AID 607; active means well fitted activation curve with a large enough effect in the main read-out, with a control signal flat, not every such curve was filed as active; further: % of control where 0% means no effect); conditions: HEK293 ACTOne CNG channel cells, membrane potential fluorescence; series mostly up to 22.9 µM
Sequence of 3',5'-cyclic-AMP phosphodiesterase 4B (Homo sapiens) (Q07343 whole entry, looked up): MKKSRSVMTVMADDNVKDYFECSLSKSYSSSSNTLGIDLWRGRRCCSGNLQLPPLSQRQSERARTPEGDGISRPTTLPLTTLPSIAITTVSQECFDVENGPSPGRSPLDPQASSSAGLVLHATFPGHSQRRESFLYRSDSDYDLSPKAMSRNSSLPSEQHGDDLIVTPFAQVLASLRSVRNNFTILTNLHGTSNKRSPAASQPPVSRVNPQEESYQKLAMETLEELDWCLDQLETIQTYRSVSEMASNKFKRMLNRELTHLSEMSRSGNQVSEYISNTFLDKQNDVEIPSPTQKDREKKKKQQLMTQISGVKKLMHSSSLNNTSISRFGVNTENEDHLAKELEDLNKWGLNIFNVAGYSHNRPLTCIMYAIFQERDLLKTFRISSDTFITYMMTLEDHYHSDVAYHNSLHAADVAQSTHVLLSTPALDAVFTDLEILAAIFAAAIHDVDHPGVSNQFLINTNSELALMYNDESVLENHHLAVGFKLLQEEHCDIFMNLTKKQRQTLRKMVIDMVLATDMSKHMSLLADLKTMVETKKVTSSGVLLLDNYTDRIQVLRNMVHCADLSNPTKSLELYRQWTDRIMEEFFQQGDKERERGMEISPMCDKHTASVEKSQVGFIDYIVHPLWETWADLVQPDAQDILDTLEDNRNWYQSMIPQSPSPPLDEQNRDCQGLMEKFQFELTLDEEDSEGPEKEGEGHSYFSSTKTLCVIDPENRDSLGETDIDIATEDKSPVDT
In short: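 HEK293 ACTOne cells with CNG channel (1000/well), endogenous PDE4; membrane potential dye, compounds up to 22.9 uM final. Fluorescence Ex 535/Em 590; RO 20-1724 (100 uM final) as reference.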

O=C(O)c1nnsc1COCc1ccccc1
inactive: Potency [1] > 11.4 µM | activity change, negative = inhibition [2] 6.35% | Potency [3] | activity change, negative = inhibition [4] 6.97% | activity, negative = inhibition [5] 12.4% | Potency [6] > 46 µM | Potency [7] > 9.22 µM | Potency [8] | Potency [9]

C/C(=N\O)c1cccc[n+]1Cc1ccccc1
inactive: Potency [1] > 11.4 µM | activity change, negative = inhibition [2] -1.8% | Potency [3] | activity change, negative = inhibition [4] -12.3% | activity, negative = inhibition [5] 11.4% | Potency [6] > 46 µM | Potency [7] > 9.22 µM | Potency [8] | Potency [9]

CO[C@@H](NC(N)=O)C(=O)O
inactive: Potency [1] > 11.4 µM | activity change, negative = inhibition [2] -1% | activity change, negative = inhibition [3] -6.4% [at 2.29 µM] | activity change, negative = inhibition [4] 1.38% | activity, negative = inhibition [5] 8.15% | Potency [6] > 46 µM | Potency [7] > 9.22 µM | Potency [8] | Potency [9]

CC1=C(CC[C@H](C)CO)O[C@@H]2C[C@@H]3[C@H]4CC[C@H]5C[C@@H](O)CC[C@]5(C)[C@@H]4CC(=O)[C@@]3(C)[C@@H]12
inactive: Potency [1] > 11.4 µM | activity change, negative = inhibition [2] 12.3% | activity change, negative = inhibition [3] -21.1% [at 2.29 µM] | activity change, negative = inhibition [4] -4.84% | activity, negative = inhibition [5] -18.7% | Potency [6] > 46 µM | Potency [7] > 9.22 µM | Potency [8] | Potency [9]

O=S(=O)(O)c1ccc(O)c2ncccc12.O=S(=O)(O)c1ccc(O)c2ncccc12.[Zn]
active: Potency [3] 0.631 µM
inactive: Potency [1] > 11.4 µM | activity change, negative = inhibition [2] 6.49% | activity change, negative = inhibition [4] -15.3% | activity, negative = inhibition [5] 7.8% | Potency [6] > 46 µM | Potency [7] > 9.22 µM | Potency [8] | Potency [9]

O=C(O)c1ccc(C(=O)c2ccccc2C(=O)O)cc1C(=O)O
inactive: Potency [1] > 11.4 µM | activity change, negative = inhibition [2] -15.3% | Potency [3] | activity change, negative = inhibition [4] 20.9% | activity, negative = inhibition [5] -1.86% | Potency [6] > 46 µM | Potency [7] > 9.22 µM | Potency [8] | Potency [9]

O=S(=O)(O)CCCc1cccc2ccccc12
inactive: Potency [1] > 11.4 µM | activity change, negative = inhibition [2] 3.46% | activity change, negative = inhibition [3] -16.7% [at 2.29 µM] | activity change, negative = inhibition [4] 3.52% | activity, negative = inhibition [5] 1.1% | Potency [6] > 46 µM | Potency [7] > 9.22 µM | Potency [8] | Potency [9]

C[C@@H](N=C(N)N)C(=O)O
inactive: Potency [1] > 11.4 µM | activity change, negative = inhibition [2] -6.66% | Potency [3] | activity change, negative = inhibition [4] 16.8% | activity, negative = inhibition [5] -6.68% | Potency [6] > 46 µM | Potency [7] > 9.22 µM | Potency [8] | Potency [9]

Cc1noc(NC(=O)Nc2ccccc2F)c1C#N
active: Potency [3] 0.794 µM
inactive: Potency [1] > 11.4 µM | activity change, negative = inhibition [2] -0.973% | activity change, negative = inhibition [4] 11.4% | activity, negative = inhibition [5] -14.1% | Potency [6] > 46 µM | Potency [7] > 9.22 µM | Potency [8] | Potency [9]

CCOC(=O)Nc1nc(-c2ccccc2)c(C)s1
inactive: Potency [1] > 11.4 µM | activity change, negative = inhibition [2] -8.11% | activity change, negative = inhibition [4] -9.95% | activity, negative = inhibition [5] 1.24% | Potency [6] > 46 µM | Potency [7] > 9.22 µM | Potency [8] | Potency [9]
active: Potency [3] 0.2 µM

Nc1nc(N)c(CCCCc2ccccc2)c(N)n1
inactive: Potency [1] > 11.4 µM | activity change, negative = inhibition [2] 17.9% | activity change, negative = inhibition [3] -0.2% [at 2.29 µM] | activity change, negative = inhibition [4] 2.59% | activity, negative = inhibition [5] 1.49% | Potency [6] > 46 µM | Potency [7] > 9.22 µM | Potency [8] | Potency [9]

O=C(O)c1ccc(C(=O)Nc2cccc3ccccc23)c(C(=O)O)c1
inactive: Potency [1] > 11.4 µM | activity change, negative = inhibition [2] 4.87% | activity change, negative = inhibition [3] -6.2% [at 2.29 µM] | activity change, negative = inhibition [4] 5.96% | activity, negative = inhibition [5] 0.708% | Potency [6] > 46 µM | Potency [7] > 9.22 µM | Potency [8] | Potency [9]

N#C/C(=C\Nc1ccccn1)C(=O)C1CC1
inactive: Potency [1] > 11.4 µM | activity change, negative = inhibition [2] 7.75% | activity change, negative = inhibition [4] 5.1% | activity, negative = inhibition [5] 1.86% | Potency [6] > 46 µM | Potency [7] > 9.22 µM | Potency [8] | Potency [9]
active: Potency [3] 1.26 µM

O=S(=O)(c1ccc(Br)cc1)N1CCN(S(=O)(=O)c2ccc(Br)cc2)CC1
inactive: Potency [1] > 11.4 µM | activity change, negative = inhibition [2] 14.8% | Potency [3] | activity change, negative = inhibition [4] -0.352% | activity, negative = inhibition [5] 5.43% | Potency [6] > 46 µM | Potency [7] > 9.22 µM | Potency [8] | Potency [9]

C[C@H](CCC(=O)O)[C@H]1CC[C@]2(C)[C@@H]3C(=O)C[C@H]4C(C)(C)[C@@H](O)CC[C@]4(C)[C@H]3C(=O)C[C@@]12C
inactive: Potency [1] > 11.4 µM | activity change, negative = inhibition [2] 4.2% | Potency [3] | activity change, negative = inhibition [4] 21.4% | activity, negative = inhibition [5] 8.37% | Potency [6] > 46 µM | Potency [7] > 9.22 µM | Potency [8] | Potency [9]

CN(C)CCCn1cnc2cc(Cl)c(Cl)cc21
inactive: Potency [1] > 11.4 µM | activity change, negative = inhibition [2] 1.9% | activity change, negative = inhibition [3] -20% [at 2.29 µM] | activity change, negative = inhibition [4] -23.5% | activity, negative = inhibition [5] 11.7% | Potency [6] > 46 µM | Potency [7] > 9.22 µM | Potency [8] | Potency [9]
